Assay outcomes (PubChem BioAssay)
This is a sample that favours compounds with a hit; in the whole collection about 5.1% have one here.
NR3A LBD binder: modulators (binders) of human NR3A ligand-binding domain. NR3A LBD differential scanning fluorimetry, Tm shift; 0% = protein alone, 100% = glycine-bound protein. Tm shift relative to glycine control, % at 25 µM. AID 1259313. actives 2.5% (n = 340,000);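 active = melting temperature shift of at least 10% of the positive control shift, at one fixed dose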
CRFBP-R2 agonist: CRF-BP/CRF-R2 complex agonism; activation, % at 13.2 µM; HEK293 CRF-R2/CRF-BP, calcium dye fluorescence (FLIPR); percent of saturating CRF peptide response; actives 0.46% (n = 350,000);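 active = activation of at least 50%, plus an integration ratio under a set limit after plate pattern correction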;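 also: plate controls were neutral control wells without compound for no effect and CRF at EC100 for full effect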
ANO1 activ: mouse TMEM16A channel activation, primary screen. HEK293 TMEM16A/YFP-H148Q/I152L, iodide quench fluorescence; hits give low values. B-score at 10 µM. AID 623877. Q8BHY3. actives 0.3% (n = 340,000);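 active = fluorescence-ratio B-score plate-corrected deviation score at least 3 library SD below zero, with starting fluorescence score within 5 deviations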;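 also: channel opened by trigger with iodide after compound preincubation; score built on the fluorescence ratio of max minus min over baseline; more negative score means more quench and so TMEM16A activation or potentiation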
Target sequence (Q8BHY3 whole entry, looked up): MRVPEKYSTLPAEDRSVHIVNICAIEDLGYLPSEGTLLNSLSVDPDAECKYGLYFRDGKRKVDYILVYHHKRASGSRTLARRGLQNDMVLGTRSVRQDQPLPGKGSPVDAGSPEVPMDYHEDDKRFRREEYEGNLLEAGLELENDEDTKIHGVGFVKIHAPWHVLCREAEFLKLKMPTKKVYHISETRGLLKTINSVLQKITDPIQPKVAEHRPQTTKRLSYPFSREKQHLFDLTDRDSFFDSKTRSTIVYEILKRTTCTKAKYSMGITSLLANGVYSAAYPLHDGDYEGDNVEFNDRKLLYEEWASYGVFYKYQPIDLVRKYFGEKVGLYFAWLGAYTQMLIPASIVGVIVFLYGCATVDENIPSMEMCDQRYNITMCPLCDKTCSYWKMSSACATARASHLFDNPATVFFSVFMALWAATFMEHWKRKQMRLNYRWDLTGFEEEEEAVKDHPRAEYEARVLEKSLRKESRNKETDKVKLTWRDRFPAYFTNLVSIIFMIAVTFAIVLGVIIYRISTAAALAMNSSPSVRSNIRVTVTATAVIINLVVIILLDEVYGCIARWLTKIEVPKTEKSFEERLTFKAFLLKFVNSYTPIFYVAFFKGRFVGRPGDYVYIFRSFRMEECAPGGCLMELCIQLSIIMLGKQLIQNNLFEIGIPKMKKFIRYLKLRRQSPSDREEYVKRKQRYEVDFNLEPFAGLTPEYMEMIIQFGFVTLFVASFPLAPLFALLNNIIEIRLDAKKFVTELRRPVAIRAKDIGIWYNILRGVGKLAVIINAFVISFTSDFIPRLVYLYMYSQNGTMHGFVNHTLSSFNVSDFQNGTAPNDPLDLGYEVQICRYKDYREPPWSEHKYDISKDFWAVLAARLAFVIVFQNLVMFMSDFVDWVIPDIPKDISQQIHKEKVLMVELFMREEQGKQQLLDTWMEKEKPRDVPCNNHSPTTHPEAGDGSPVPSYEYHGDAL
CRFR2-BP antag: CRF-BP/CRF-R2 complex antagonism | actives 0.59% (n = 350,000) | AID 588475 | HEK293 CRF-R2/CRF-BP, CRF-induced calcium fluorescence | inhibition, % at 11.8 µM;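 active = inhibition of the ligand-induced calcium signal above about 50% at the single tested concentration, limit read from the data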
TMEM16A inh: blocks the mouse calcium-activated chloride channel TMEM16A; Q8BHY3; HEK293 TMEM16A/YFP iodide influx fluorescence, ionomycin; normalized B-score (activity score, 25-100; higher = stronger inhibition) at 10 µM; actives 1.2% (n = 310,000);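 active = ratio plate-corrected score three or more library SD toward inhibition, starting fluorescence score within five deviations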;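 also: score derived from kinetic fluorescence span divided by baseline fluorescence per well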
MPTP block: blocks calcium-induced mitochondrial swelling. AID 602449. inhibition, % at 10 µM. actives 1.4% (n = 360,000). isolated mouse mitochondria, Ca2+ swelling absorbance, 30 min;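 active = inhibition of 50% or more, scaled per plate between neutral and stimulator controls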;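 also: 0% = DMSO wells given calcium and 100% = 1 mM EGTA wells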
Starred values were filed as active, the others as inactive; i = inactive; . = not tested or not shown.

SMILES	NR3A LBD binder	CRFBP-R2 agonist	ANO1 activ	CRFR2-BP antag	TMEM16A inh	MPTP block
CNC(=O)C1CC(=O)N(c2ccc(OCC(=O)Nc3ccc(F)cc3)cc2)C1 (stereo unspecified)	1.4	-0.4	.	-5.8	.	-2.0
CN(C)CCCNC(=O)C[C@H]1C[C@H](C(=O)N2CCCCC2)[C@@]2(C)c3[nH]c4ccc(Cl)cc4c3CCN2C1=O	2.5	-0.6	.	-8.4	.	-2.8
COc1ccc(NC(=O)C2CC(=O)N(CCc3ccc(Cl)cc3)C2)cc1 (stereo unspecified)	11.7*	-1.4	i	1.4	i	0.9
COc1ccc(Oc2nc(C(F)(F)F)nc3ccccc23)cc1	22.8*	-0.1	i	4.9	i	-0.6
Cc1c(C(=O)Nc2ccccc2)sc2nc(-c3ccccc3)cn12	25.9*	7.9	i	-37.1	i	4.1
CC(=O)Nc1nc2cc(C(N)=O)ccc2s1	-1.3	-0.3	i	-1.5	.	0.7
O=C(COc1cccc(C(F)(F)F)c1)Nc1ccc2[nH]ncc2c1	17.9*	-0.4	i	-0.9	i	1.5
O=C(CSCc1c(Cl)cccc1Cl)Nc1ccccc1-c1ccccc1	15.0*	0.6	i	13.6	i	1.6
COc1ccc(-c2c(C)cc3oc(=O)cc(-c4ccccc4)c3c2C)cc1	15.4*	7.0	i	12.7	.	1.9
CCCNC(=O)c1nnsc1S(=O)c1ccc(Cl)cc1 (stereo unspecified)	-0.8	0.8	i	31.9	.	-0.1
CCOC(=O)C1CCCN(S(=O)(=O)c2ccccc2)C1 (stereo unspecified)	-1.9	-0.9	i	77.9*	i	-2.7
Cc1cccc(C2=NN(c3ccccc3)[C@@H](C(=O)N3CCOC3=O)[C@@H]2c2ccc(Cl)cc2)c1	10.6*	7.1	.	-9.1	.	-0.9
Cc1ccc(S(=O)(=O)Nc2ccc(S(=O)(=O)Nc3nccs3)cc2)c([N+](=O)[O-])c1	1.7	-0.6	i	-9.2	i	0.2
COc1cccc(CNc2cc(CSc3ccc(Cl)cc3)nc(C)n2)c1	-32.8	-1.7	i	21.0	100*	-0.5
CCOC(=O)c1ccc(NC(=O)c2ccc(NS(C)(=O)=O)cc2)cc1	15.9*	-0.9	i	-11.6	i	-0.2
COc1ccc(OC(=O)c2ccc(Cl)cc2)c(C(C)=O)c1	-1.4	0.2	i	51.5*	i	-1.2
O=C(CN1CCOCC1)N/N=C/c1c(O)ccc2ccccc12	1.4	1.6	i	-2.5	i	0.3
CCn1c(C)nc2cc(C(=O)NN=Cc3ccc([N+](=O)[O-])cc3)ccc21	1.7	1.8	i	72.9*	.	1.5
O=C(Nc1ccc(Nc2ccncc2)cc1)c1ccc([N+](=O)[O-])cc1	1.8	0.5	-6.08*	0.2	i	7.2
O=c1oc(-c2ccc(O)c(O)c2)cc2cc(O)cc(O)c12	19.9*	1.7	i	-26.2	.	2.9
O=C(CCNC(=O)C1CCN(S(=O)(=O)c2ccccc2)CC1)NCc1ccncc1	-0.5	-1.6	-27.8*	24.6	i	-0.3
COc1ccc(S(=O)(=O)N(C)C[C@H]2Oc3c(NC(=O)C4CCCCC4)cccc3C(=O)N([C@H](C)CO)C[C@@H]2C)cc1	-3.9	-1.6	i	2.9	.	-0.2
CCOc1ccc(N2C(=O)CC(NCc3ccc(S(N)(=O)=O)cc3)C2=O)cc1 (stereo unspecified)	1.1	-5.3	i	15.2	i	-0.4
O=C(Nc1cccc(NC(=O)c2cccs2)c1)c1ccc(Br)o1	15.9*	-0.6	i	-19.7	i	0.9
OCCNCc1cc(Br)ccc1OCc1ccccc1	12.6*	-1.1	i	-7.1	i	0.0
SMILES	NR3A LBD binder	CRFBP-R2 agonist	ANO1 activ	CRFR2-BP antag	TMEM16A inh	MPTP block
Cn1c(CNc2ccc(Cl)cc2)nc2ccccc21	12.2*	-1.8	i	0.5	i	-1.3
Cc1ccccc1OCC(=O)Nc1ccc2c(c1)Cc1ccccc1-2	-8.9	4.0	i	-67.9	i	3.1
COc1ccc(NC(=O)C2CCC(C)(C(=O)O)C2(C)C)cc1 (stereo unspecified)	-3.8	0.2	i	1.9	i	-1.4
COc1cc(OC)c(C(=O)OCC(=O)N2CCN(S(=O)(=O)c3ccc(C)cc3C)CC2)cc1OC	1.9	-1.5	i	-3.7	.	-0.4
O=C(O)Cc1ccc(S(=O)(=O)N2CCCC2)s1	-2.4	3.3	i	1.2	.	-0.7
CCC(=O)N(C)C[C@@H]1Oc2ncc(Br)cc2C(=O)N([C@H](C)CO)C[C@H]1C	.	0.9	.	-10.9	.	1.1
O=C(Nc1nc2ccccc2s1)c1ccc(Cl)s1	20.9*	0.5	i	-8.6	i	2.2
COc1ccc(Cl)cc1C(=O)O/N=C(\N)c1ccncc1	11.0*	-2.0	i	9.1	i	1.9
O=C(NCCCCNC(=O)c1cccnc1Cl)c1cccnc1Cl	0.3	-0.4	i	-10.2	i	0.0
N#C/C(=C\c1ccc(N2CCOCC2)o1)c1ccccc1	4.4	5.8	i	35.2	i	2.5
Cc1cc(C(=O)OCc2nnc(-c3ccccc3)o2)c(C)n1-c1ccccc1	-0.2	-0.5	i	15.4	i	6.2
Cc1ccc(S(=O)(=O)N2CCOC23CCN(S(=O)(=O)c2cccs2)CC3)cc1	12.2*	2.0	i	0.1	i	0.8
O=C(CCCN1C(=O)/C(=C/c2cccs2)SC1=S)NNC(=O)c1ccccc1O	12.0*	-2.8	i	-37.9	i	30.0
Cc1ccc(NC(=O)CCc2nnc3ccc(NCc4ccco4)nn23)cc1	-1.2	0.2	i	-2.0	i	-0.7
CNC(=O)c1cc(S(=O)(=O)N2CC(C)OC(C)C2)ccc1N1CCCCC1 (stereo unspecified)	1.6	1.0	i	3.1	.	0.3
N#C/C(=C/c1ccc(CNC(=O)C(=O)Nc2cc(Cl)cc(Cl)c2)o1)C(=O)NCc1cccnc1	11.7*	0.5	i	13.3	i	-0.4
CCC(C)NC(=O)c1cn(CC)c2cc(N3CCN(C(=O)c4ccco4)CC3)c(F)cc2c1=O (stereo unspecified)	0.7	3.8	i	-22.1	i	-1.1
CC(C)[C@@H](NC(=O)C1CCN(C(=O)[C@@H]2CCCN2C(=O)OC(C)(C)C)CC1)C(=O)NCc1ccc(F)cc1	-0.5	1.4	-24.1*	6.5	i	-0.5
Cc1ccc(Nc2nc(C(=O)N3CCC(C(=O)N4CCN(C)CC4)CC3)cs2)cc1	0.2	-0.9	i	-13.7	i	-0.5
COc1ccccc1C(=O)N/C(=C\c1cn(S(=O)(=O)N(C)C)c2ccccc12)C(=O)N1CCCC1	-0.7	-0.5	i	-0.9	i	-0.4
